Results published in the supplement of paper PMC12340641.
Whole data set: some 1,000 compounds, median “relative growth recovery (pomalidomide 10 uM = 100%, DMSO = 0%)” near -1.6, cut for the highest 2% near 21. The sample as a whole holds a higher share of the highest values than the screen did.

The compounds below were run on HEK293FT dCK*-IKZF1 (assay: relative growth recovery (pomalidomide 10 uM = 100%, DMSO = 0%); higher = more growth rescue (IKZF1 fusion degradation)). Details: compound concentration: 5 uM; AraC concentration: 0.3 uM; overnight pretreatment + 4 days AraC.
Method: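 Growth recovery screen of the molecular-glue-like (Specs) library. HEK293FT cells expressing a dCK*-IKZF1 fusion (primary) or dCK* alone (counter) were pretreated overnight with compound at 5 uM, then given 0.3 uM AraC for 4 days. Hoechst nuclei were counted by imaging. Primary: normalised to pomalidomide (100%) and DMSO (0%), mean of 2 replicates. Counter: normalised to no-AraC (100%) and AraC+DMSO (0%), single replicate.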
`CC(=O)Nc1ccc(-c2csc(Nc3ccc(Cl)cn3)n2)cc1` gave a relative growth recovery of -2.84%.
`CCCc1cnc(Nc2cccc(C3CCN(C(=O)CN)CC3)n2)s1` showed a relative growth recovery of -15.8%.
Work on `Cc1csc(Nc2cccc(C3CCN(CC(=O)N4CCC(C(N)=O)CC4)CC3)n2)n1` yielded a relative growth recovery of 5.36%.
`Cc1csc(Nc2cccc(C3CN(C(=O)COc4c(C)cccc4C)CCO3)n2)n1` (configuration not stated) showed a relative growth recovery of 22.3%.
`Cc1cc(C)nc(NS(=O)(=O)c2ccc(/N=C3/NC(=O)CS3)cc2)n1` gave a relative growth recovery of -0.9%.
Work on `Cc1ccc(Nc2nc(-c3sc(NC(=O)c4ccccc4)nc3C)cs2)nc1` yielded a relative growth recovery of 111%.
With `CCOc1ccccc1OCC(=O)Nc1ccc(S(=O)(=O)Nc2ccccn2)cc1` the relative growth recovery was -1.77%.
Work on `CCCc1cnc(Nc2cccc(C3CCN(C(=O)Cn4c(CC(C)C)nc5ccccc54)CC3)n2)s1` yielded a relative growth recovery of -2.13%.
In the case of `CCc1nccn1CC(=O)N1CCOC(c2cccc(Nc3ncc(C)s3)n2)C1` (configuration not stated), the relative growth recovery is reported as 0.35%.
Work on `CC(=O)N1CCCC1c1csc(Nc2ccccn2)n1` (configuration not stated) yielded a relative growth recovery of -4.06%.
With `COc1ccccc1CCC(=O)N1CCOC(c2cccc(Nc3ncc(C)s3)n2)C1` (configuration not stated) the relative growth recovery was 10.8%.
With `Cc1cnc(Nc2cccc(C3CCN(C(=O)C4(N)CCCCC4)CC3)n2)s1` the relative growth recovery was -17.6%.
Work on `Cc1cnc(Nc2cccc(C3CCN(C(=O)c4cccnc4)CC3)n2)s1` yielded a relative growth recovery of -18.6%.
For `COCC(=O)N1CCOC(c2cccc(Nc3nc(C)cs3)n2)C1` (configuration not stated), the relative growth recovery was 2.9%.
In the case of `O=C1CCC(N2C(=O)c3cccc(NC[C@H]4CC[C@H](C(=O)O)CC4)c3C2=O)C(=O)N1` (some centres not stated), the relative growth recovery is reported as 50.3%.
For `Cc1ccnc(NS(=O)(=O)c2ccc(NC(=O)c3ccc(Cl)cc3[N+](=O)[O-])cc2)n1`, the relative growth recovery was -0.255%.
Compound `Cc1nc2ccccn2c1CC(=O)N1CCOC(c2cccc(Nc3nccs3)n2)C1` (configuration not stated) has a relative growth recovery of 10.9%.
`COc1ccc2[nH]c3nc(SCC(=O)Nc4cc(Cl)ccc4OC)nnc3c2c1` was tested, and the relative growth recovery was -18.5%.
In the case of `O=C1CCC(N2C(=O)c3ccc(C(=O)O)cc3C2=O)C(=O)N1` (configuration not stated), the relative growth recovery is reported as -0.47%.
In the case of `CC(=O)N1CCC(c2cccc(Nc3ncc(C)s3)n2)CC1`, the relative growth recovery is reported as -19%.
Compound `Cc1ccn2cc(C(=O)N3CCCC3c3cccc(Nc4nc(C)c(C)s4)n3)nc2c1` (configuration not stated) has a relative growth recovery of 39.7%.
Compound `CC(=O)N1CCCC(c2csc(Nc3ccc(C)cn3)n2)C1` (configuration not stated) has a relative growth recovery of -5.95%.
`Cc1csc(Nc2cccc(C3CN(C(=O)CCOc4ccccc4C)CCO3)n2)n1` (configuration not stated) was tested, and the relative growth recovery was 62.8%.
For `CC(=O)N1CCCCC1c1csc(Nc2ccccn2)n1` (configuration not stated), the relative growth recovery was 1.36%.
`Cc1cnc(NC(=O)CN2CCC(c3cccc(Nc4ncc(C)s4)n3)CC2)s1` was tested, and the relative growth recovery was -13.8%.
In the case of `Cc1ccnc(NS(=O)(=O)c2ccc(NC(=O)Cc3ccc(Cl)cc3)cc2)n1`, the relative growth recovery is reported as 2.92%.
`O=C(Nc1ccc(S(=O)(=O)Nc2ncccn2)cc1)c1cccc(Br)c1` was tested, and the relative growth recovery was -4.75%.
Compound `Cc1cc(C)c(C(=O)Nc2ccc(S(=O)(=O)Nc3cc(C)nc(C)n3)cc2)c(C)c1` has a relative growth recovery of -1.16%.
`COc1ccc(NS(=O)(=O)c2ccc(N)cc2)nn1` showed a relative growth recovery of 3.75%.
`Cc1cnc(Nc2cccc(C3CCN(C(=O)c4cccc5cccnc45)CC3)n2)s1` gave a relative growth recovery of -2%.
`Cc1csc(Nc2cccc(C3CCN(C(=O)c4nccc5ccccc45)CC3)n2)n1` was tested, and the relative growth recovery was -0.34%.
For `CC(=O)Nc1ccc(-c2csc(Nc3cccc(C)n3)n2)cc1`, the relative growth recovery was 0.905%.
`Cc1nc(Nc2cccc(C3CCCN3C(=O)c3ccc(=O)n(C)n3)n2)sc1C` (configuration not stated) showed a relative growth recovery of 5.83%.
`CC(C)(N)C(=O)N1CCC(CO)(c2cccc(Nc3ncc(-c4ccccc4)s3)n2)CC1` gave a relative growth recovery of -19.1%.
Compound `CCCCc1cnc(Nc2cccc(C3CCN(C(=O)C(C)(C)NC(=O)OC(C)(C)C)CC3)n2)s1` has a relative growth recovery of -15.7%.
Work on `CC(=O)Nc1ccc(S(=O)(=O)Nc2ncccn2)cc1` yielded a relative growth recovery of -3.27%.
Compound `Cc1nc(Nc2cccc(C3CCCN3C(=O)CCOc3cccc(F)c3)n2)sc1C` (configuration not stated) has a relative growth recovery of 8.19%.
`Cc1ccnc(NS(=O)(=O)c2ccc(NC(=O)c3ccccc3C)cc2)n1` gave a relative growth recovery of -1.84%.
In the case of `O=S(=O)(Nc1ccc(S(=O)(=O)Nc2ncccn2)cc1)c1ccc(Cl)cc1`, the relative growth recovery is reported as -4.2%.
`COCCOCC(=O)Nc1ccc(S(=O)(=O)Nc2cc(C)nc(C)n2)cc1` showed a relative growth recovery of -1.1%.
In the case of `COCCC(=O)N1CCC(c2cccc(Nc3nc(C)c(C)s3)n2)CC1`, the relative growth recovery is reported as 9.99%.
Work on `Cc1ccc(N2C(=O)c3ccc(Oc4ccc(N)cc4)cc3C2=O)cc1` yielded a relative growth recovery of -1.57%.
`Cc1cc(C)nc(NS(=O)(=O)c2ccc(NC(=O)c3ccccc3I)cc2)n1` showed a relative growth recovery of -0.26%.
Compound `Cc1ccc2[nH]c3nc(SCC(=O)Nc4ccc(F)cc4)nnc3c2c1` has a relative growth recovery of -0.35%.
`Cc1ccc2[nH]c3nc(SCC(=O)Nc4ccc(C)c(Cl)c4)nnc3c2c1` showed a relative growth recovery of -24.6%.
`O=C(Cc1cccs1)Nc1ccc(Oc2ccc3c(c2)C(=O)N(c2ccc(O)cc2)C3=O)cc1` was tested, and the relative growth recovery was -1.26%.
In the case of `Cc1cc(NS(=O)(=O)c2ccc(NC(=O)c3ccccc3C)cc2)nc(C)n1`, the relative growth recovery is reported as -1.93%.
With `Cc1cnc(Nc2cccc(C3(C(=O)NCCO)CCN(C(=O)C4CCCCC4)CC3)n2)s1` the relative growth recovery was -5.96%.
In the case of `Cc1csc(Nc2cccc(C3CCN(C(=O)c4cccnc4)CC3)n2)n1`, the relative growth recovery is reported as 8.94%.
`COCC(=O)N1CCC(c2cccc(Nc3ncc(C)s3)n2)CC1` showed a relative growth recovery of -19.4%.
`Cc1nc(Nc2cccc(C3CN(C(=O)CCc4c(C)n[nH]c4C)CCO3)n2)sc1C` (configuration not stated) gave a relative growth recovery of -0.835%.
`CCCOc1ccc(C(=O)Nc2ccc(S(=O)(=O)Nc3ncccn3)cc2)cc1` showed a relative growth recovery of -3.33%.
For `COc1cccc(OC)c1C(=O)N1CCOC(c2cccc(Nc3nc(C)cs3)n2)C1` (configuration not stated), the relative growth recovery was 7.41%.
Work on `Cc1cnc(Nc2cccc(C3CN(C(=O)COc4ccccc4)CCO3)n2)s1` (configuration not stated) yielded a relative growth recovery of -5.58%.
`Cc1cnc(Nc2cccc(C3CCCN3C(=O)Cn3cnc4ccccc43)n2)s1` (configuration not stated) gave a relative growth recovery of -19.5%.
With `COCCNC(=O)C1(c2cccc(Nc3ncc(C)s3)n2)CCN(C(=O)C2CCCCC2)CC1` the relative growth recovery was -5.38%.
In the case of `Cc1csc(Nc2cccc(C3CCCN3C(=O)c3ccc4c(c3)CCCN4C)n2)n1` (configuration not stated), the relative growth recovery is reported as 7.5%.
Work on `Cc1ccc(C(C)C)c(OCC(=O)Nc2ccc(S(=O)(=O)Nc3ccccn3)cc2)c1` yielded a relative growth recovery of -1.57%.
In the case of `COc1ccc(-c2csc(Nc3ccc(S(=O)(=O)Nc4cc(OC)nc(OC)n4)cc3)n2)cc1`, the relative growth recovery is reported as -2.94%.
Compound `Cc1cnc(Nc2cccc(C3CN(C(=O)CN(CCC(C)C)c4ccccc4)CCO3)n2)s1` (configuration not stated) has a relative growth recovery of -3.83%.
`COc1ccc(NC(=O)CN2CCC(c3cccc(Nc4nc(C)cs4)n3)CC2)cc1` gave a relative growth recovery of 32.9%.
With `Cc1cnc(Nc2cccc(C3CN(C(=O)C45CC6CC(CC(C6)C4)C5)CCO3)n2)s1` (configuration not stated) the relative growth recovery was -2.75%.
